Test results as given in PubChem BioAssay (EPA / NIEHS).
Values joined by “and” are separate entries in the source; they are usually repeats but may differ in a detail not shown here. Equal values may be shown once. Records with an inconclusive call do not appear. More than one record can exist for a structure, and the calls need not agree. Active and inactive are the calls of the source. The calls were made as follows: active = hit-call score of the fitted dose curve at least 0.9, where 1 is the maximum; inconclusive = response in the unintended direction; inactive = score below 0.9.

System: zebrafish Estrogen Receptor (ER2b), gene 317733
Experiment: ATG_zfER2b_XSP2: Attagene TRANS-FACTORIAL Multi-Species (XSP2) HepG2 Assay for zebrafish Estrogen Receptor (ER2b) (AID 2283823);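 also: fitted upward as reporter gain over DMSO so potency reflects activation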
Procedure, shortened: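 Transcriptional induction measured as reporter mRNA (RT-PCR, fluorescent capillary electrophoresis) in transiently transfected HepG2 cells after 24 h dosing; DMSO served as negative control and baseline.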

Row | Structure (SMILES) | AC50 | outcome
1 | c1ccc(B(c2ccccc2)c2ccccc2)cc1 | 18.1 µM (active) and 10.8 µM (active) | 
2 | O=C(OCCOCCOCCOC(=O)c1ccccc1)c1ccccc1 | 153 µM (active) | inactive
3 | C#C[C@]1(O)CC[C@H]2[C@@H]3CCc4cc(OC)ccc4[C@H]3CC[C@@]21C | 1.1 nM (active) and 0.373 nM (active) | 
